GPT2 inh: blocks human glutamate pyruvate transaminase 2; 0.25% of 100,000 active; Q8TD30; Recombinant GPT2, coupled pyruvate oxidase/HRP Amplex Red fluorescence; Potency, µM (doses to about 57.7 µM), for the others: at the highest dose activity change, negative = inhibition, actives largely listed as inhibitors; also: nearly all actives have a fitted effect of over 60% in size
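Fluorescence read-out: pyruvate from GPT2 turnover coupled to pyruvate oxidase, HRP and Amplex Red (0.2mM ThPP, 0.2U/mL PO and HRP, 50uM Amplex final). Substrates 250uM a-KG, 2mM L-alanine; enzyme 10ng/uL; 30 min RT.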
NPR1 antag: human Npr1 receptor antagonism | HEK293 hNpr1 GloSensor cGMP, ANP-stimulated luminescence | AID 1347048 | P16066 | Potency, µM (doses to about 46.3 µM), inactives show top-dose activity change, negative = inhibition, most hits filed as inhibitors | 1.6% of 76,000 active; calls by dose curve; also: nearly all actives have a fitted effect of over 60% in size
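Compound pre-incubated 30 min at room temperature on GloSensor-loaded HEK293 cells stably carrying hNpr1 and the pGS-40F cGMP biosensor. Stimulation uses hNppA at 0.1 nM final; luminescence is taken at baseline and 20 min post-agonist.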
NIH3T3 tox: kills NIH 3T3 cells. NIH 3T3 viability, CellTiter-Glo ATP luminescence, 48-72 h. Potency, µM (titrated, usually from 96.7 µM), for inactives: at the highest dose activity change, negative = cytotoxicity, actives largely listed as inhibitors. 4.3% of 94,000 active. AID 1345082; also: nearly all actives have a fitted effect of over 55% in size
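NIH 3T3 cells at 400 cells/well received 23 nL of compound by pintool and were incubated 48 or 72 h at 37 °C. Viability was read as ATP-coupled CellTiter-Glo luminescence.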
FLuc inh: blocks purified firefly luciferase enzyme activity. purified P. pyralis luciferase, luminescence, biochemical. 2.5% of 76,000 active. P08659. AID 1347043. Potency, µM (doses to about 115 µM), actives largely listed as inhibitors; also: nearly all actives have a fitted effect of over 65% in size
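Biochemical qHTS: compound (6-point titration) added to 10uM D-luciferin plus 10uM ATP in Tris acetate pH 7.5 buffer with Mg, Tween-20 and BSA, then purified enzyme at 10nM; light output imaged.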
HEK293 tox: HEK 293 cell cytotoxicity. HEK 293 viability, ATP luminescence (CellTiter-Glo), 48-72 h. Potency, µM (top dose mostly 115 µM), inactives show at the top dose activity change, negative = cytotoxicity, hits mostly inhibitors. 6.6% of 94,000 active; also: nearly all actives have a fitted effect of over 60% in size
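HEK 293 cells seeded at 250 cells/well were exposed to compound for 48 or 72 hr at 37 degree Celsius. Viability taken as ATP content by CellTiter-Glo luminescence.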
Numbers without * were called inactive; i = inactive; ? = inconclusive; / = not tested or not shown; [ ] = dose if it differs, or a comment. Only some compounds are listed: those with a hit (about 10% of all), similar ones and a draw of the others. Unless noted, calls follow the shape of the dose curve; as a rule, active = well fitted curve in the direction sought with a large enough effect; inconclusive = small, poorly fitted or top-dose-only effect, or another doubt; inactive = no such curve, though single readings can be large; an effect the other way counts as inactive or inconclusive. % is scaled to controls: 0 for no effect and ±100 for the full control effect; potency is read from the fitted curve at half-maximal effect.

SMILES	GPT2 inh	NPR1 antag	NIH3T3 tox	FLuc inh	HEK293 tox
COc1ccccc1CCNC(=O)C1CC(c2ccc(F)c(C)c2)CN(C(=O)C2CC2)C1 (centres undefined)	-10%	-14%	40µM*	i	35µM*
Cc1noc(C)c1[S+](=O)([O-])N1CCCC(C(=O)N2CCCC(c3nc4ncccc4[nH]3)C2)C1 (centres undefined)	i	/	-20%	/	-36%
NCCc1n[nH]c(=O)n1-c1ccc(Cl)cc1	i	-3%	-6%	i	0%
COc1ccc(C)cc1-c1cn(C)c(=O)n2cc(COc3ccc(Cl)cc3)nc12	-2%[88.5 µM]	-18%[70.6 µM]	?	i	?
Cc1cnc(NC(=O)c2ccc3c(c2)OCCN(C2CCC2)C3)s1	5%[88.5 µM]	-18%[70.6 µM]	?	?	?
COc1ccc(-c2cc(N3CCC(NC(=O)Cc4ccc(Cl)cc4)CC3)n[nH]2)cc1	-14%	-25%	?	i	?
O=C(Nc1ccc2c(N3CCCC3)ncnc2c1)c1ccccc1Br	3%	-14%	?	i	8.9µM*
CO[C@H]1C(=O)N(C(C)C)[C@H]1C1CCN(C(=O)c2ccc(C#N)cc2)CC1	i	/	-17%	/	-3%
CC(C)(Oc1nn(Cc2cccc(Cl)c2)c2ccccc12)C(=O)N1CCCC1	-19%[88.5 µM]	-16%[70.6 µM]	50µM*	i	?
CCc1ccc(CNC(=O)c2ccc3c(c2)N(CC)C2CCCCN2C3=O)cc1 (centres undefined)	i	0%	?	i	?
O=C(NCc1ccccc1)c1ccc2nnc(C3CCCC3)n2c1	i	/	79µM*	/	-36%[172 µM]
c1cc(-c2cc(-c3ccncc3)c3cncn3c2)cc(N2CCOCC2)c1	i	-13%[70.6 µM]	22µM*	i	?
COc1cccc(CNC(=O)[C@@H]2C[C@@H](O)CN2C2CCN(C(=O)c3ccsc3)CC2)c1	i	1%	-16%	i	-16%
Cc1noc(C)c1-c1cc2cc(CO)oc2c(-c2cccc(OC(C)C)c2)n1	-20%[88.5 µM]	-15%[70.6 µM]	?	i	89µM*
O=C(NCc1ccccc1Cl)c1ccc2oc(-c3ccnc(Cl)c3)nc2c1	-1%[88.5 µM]	/	-20%[138 µM]	/	-6%[172 µM]
COc1ccccc1Cc1nccc(C2(c3ccccc3Cl)CCNCC2)n1	2%[11.5 µM]	-15%	22µM*	i	?
Cn1ccc2c(C(=O)NCc3cccnc3)nc(-c3ccccc3C#N)cc21	-5%[88.5 µM]	-6%[70.6 µM]	25µM*	i	-18%[172 µM]
COc1cccc(-c2cn3cc(C(=O)N4CCCCC4)nc3s2)c1	2%	/	40µM*	/	?
Cc1ccc(C(=O)NC2CCN(c3cn[nH]c(=O)c3)CC2)cc1C	2%	2%	-11%	i	-3%
CC1=C[C@@H](CNC(=O)COCC(=O)O)[C@H](C(C)C)C[C@H]1Cc1nc2c(C)cccc2[nH]1	i	-5%[70.6 µM]	-11%[174 µM]	i	-22%[172 µM]
COc1cccc(CN2CCc3nc(C(=O)NCC4CC4)oc3CC2)c1	3%[88.5 µM]	-30%[70.6 µM]	?	i	?
CSc1ccc(NC(=O)Nc2cccc(-c3ccc(N4CCOCC4)nn3)c2)cc1	-6%	11µM*	?	0.56µM*	?
O=C(Nc1cc(-c2ccncc2)nn1-c1ccccc1)c1ccc(C(F)(F)F)cc1	2%	/	32µM*	/	?
COc1ccc(C2=NOC3(CCCN([S+](=O)([O-])c4cccc(OC)c4)C3)C2)cc1 (centres undefined)	i	/	-26%	/	?
O=C(c1ccc2c(c1)OCO2)N1CCC2(CC1)N=C(c1ccccc1)NO2	i	-5%	-20%	40µM*	-9%
Cc1noc(-c2cn(C3CCN(C(=O)c4ccc(C)s4)CC3)nn2)n1	-8%	25%	-26%	i	-9%
COCCc1noc(-c2nc(-c3ccccc3F)no2)n1	1%	-2%	-1%	28µM*	-12%
Cc1cc2ncc(C(=O)NCc3ccc(F)cc3)cn2n1	?	/	-14%[138 µM]	/	-19%[172 µM]
Cc1cccc(-c2cccc(CN3CCC(N[S+](=O)([O-])c4cccs4)CC3)c2)c1	-6%	/	?	/	28µM*
